# Eya2 inh: qHTS Assay for Inhibitors of the Phosphatase Activity of Eya2 | Protein phosphatase EYA2 (Homo sapiens), O00167 | recombinant Eya2, OMFP fluorescence dephosphorylation (OMFP is methylfluorescein phosphate) | Potency, µM (doses to about 76.9 µM), for inactives: at the highest dose activity, negative = inhibition, hits mostly inhibitors | 0.006% of 330,000 active | AID 488837, 2010; also: potency is read from the fitted curve at half-maximal effect; % is scaled to controls: 0 for no effect and ±100 for the full control effect
#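 Eya2 protein (added as 0.2 uM solution) was preincubated with compound for 10 min at ambient temperature in 50 mM HEPES pH 7.5, 50 mM NaCl, 5 uM MgCl2, 0.05% BSA, 1 mM DTT. OMFP (added at 50 uM) then reacted 10 min; fluorescence read at 485/525 nm.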
# USP2a inh: qHTS Assay for Inhibitors of Ubiquitin-specific Protease USP2a Using CHOP2 as the Reporter; 0.01% of 330,000 active; AID 463254, 2010; Potency, µM (titrated, usually from 38.3 µM), inactives show at the top dose activity change, negative = inhibition, usual class: inhibitors; USP2 core, Ub-CHOP2 coupled fluorogenic reporter, 485/531;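 also: potency is read from the fitted curve at half-maximal effect; plate controls were DMSO wells for no effect and full inhibition by NEM control for full effect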
#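 Cell-free coupled assay: 10nM USP2 core preincubated 30min RT with compound in Tris-HCl pH 8.0/CaCl2/CHAPS buffer, then 25nM Ub-CHOP2 and 25nM reporter substrate; fluorescence (Ex 485/Em 531) read after 60min RT, normalized to NEM inhibition, concentration-response curves fitted.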
# D1 agonist: Allosteric Agonists of the Human D1 Dopamine Receptor: qHTS. D(1A) dopamine receptor (Homo sapiens), P21728. AID 504660, 2011. HEK293 T-REx D1 cells, calcium flux, agonist mode. 1% of 360,000 active. activation, % at 2 µM; in the data active = activation above about 30%; also: 0% is about no effect
# Target sequence (P21728 whole entry, looked up): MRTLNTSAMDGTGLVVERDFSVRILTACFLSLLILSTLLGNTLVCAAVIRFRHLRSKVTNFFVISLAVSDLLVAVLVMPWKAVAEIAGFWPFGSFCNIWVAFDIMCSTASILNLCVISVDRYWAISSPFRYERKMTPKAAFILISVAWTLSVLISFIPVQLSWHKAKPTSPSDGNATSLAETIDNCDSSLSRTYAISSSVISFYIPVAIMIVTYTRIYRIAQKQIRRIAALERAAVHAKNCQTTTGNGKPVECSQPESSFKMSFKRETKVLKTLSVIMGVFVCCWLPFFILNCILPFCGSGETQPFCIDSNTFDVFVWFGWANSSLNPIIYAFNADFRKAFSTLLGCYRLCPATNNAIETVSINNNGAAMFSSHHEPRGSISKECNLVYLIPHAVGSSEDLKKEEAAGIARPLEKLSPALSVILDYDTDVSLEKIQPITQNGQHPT
#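 Agonism was scored from calcium flux recorded over 180 s (1 read/s) after pintool compound addition, following a 10-cycle baseline. Cells were inducible force-coupled HEK293 TREx D1, plated overnight at 30 C and loaded with no-wash calcium dye.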
# D1 antagonist: Antagonist of Human D 1 Dopamine Receptor: qHTS; AID 504652, 2011; 3.2% of 360,000 active; D(1A) dopamine receptor (Homo sapiens), P21728; HEK293 TREx D1 cells, calcium flux, dopamine EC80; stronger effect = lower value; activity change, negative = inhibition, % at 10 µM; in the data active = activity change below about -30%; also: % is scaled to controls: 0 for no effect and ±100 for the full control effect
#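 Cells carrying a force-coupled, tetracycline-inducible human D1 receptor report calcium flux. Each well gets a 10 s baseline, compound with 180 s monitoring, then an EC80 dopamine stimulus with a second 180 s kinetic read.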
# D1 potentiator: Potentiators of Human D1 Dopamine Receptor: qHTS; AID 504651, 2011; D(1A) dopamine receptor (Homo sapiens), P21728; HEK293 TREx D1 cells, calcium flux, dopamine EC20 potentiation; 0.036% of 360,000 active; potentiation, % at 10 µM; in the data active = potentiation above about 30%; also: 0% is about no effect
# GALK inh: qHTS Assay for Inhibitors of Human Galactokinase (GALK). Potency, µM (doses to about 57.5 µM), for the others: top-dose activity change, negative = inhibition, usual class: inhibitors. AID 1868, 2009. 0.007% of 270,000 active. Purified GALK, Kinase-Glo residual ATP luminescence. P51570; also: potency is read from the fitted curve at half-maximal effect; % is scaled to controls: 0 for no effect and ±100 for the full control effect
#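 Compounds were pin-transferred into ATP buffer (35 uM final), then GALK plus galactose (5 nM, 100 uM final) was added. After 1 h at room temperature, Kinase-Glo Plus was added and luminescence read after 10 min.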
# * hit, by the source's call; x = no result shown; ! = not confirmed by another sample. In the library only some 3.9% were active in any assay of this set; here they are far more common. Unless noted, calls follow the shape of the dose curve; as a rule, active = well fitted inhibition curve with a large enough effect; inconclusive = small, poorly fitted or top-dose-only effect, or effect the other way; inactive = flat fitted curve, though single readings scatter.
SMILES,Eya2 inh,USP2a inh,D1 agonist,D1 antagonist,D1 potentiator,GALK inh
CCN(C(=O)c1cn(CC)c(=O)c2cc(OC)c(OC)cc12)c1ccccc1F,x,x,0,4,0,x
COc1cc2c(cc1OC)C1C/C(=N\O)C(CC(C)C)CN1CC2 (configuration not stated),2%,3%,0,-67*,-22,x
N#CC(C#N)=C/C(C#N)=C(/N)N1CCN(c2ccc(Cl)cc2)CC1,-18%,0%,4,-40*,-4,x
Cc1sc(N/N=C/c2cccnc2)nc1-c1ccc(Cl)cc1,3%,1%,-1,-33*,-10,0%
Cc1ccc(-n2ncc(C(=O)Nc3ccc(Cl)cc3)c2C2CCNCC2)cc1C,6%,1%,2,-44*,3,-1%
Cc1ccc(CNC(=O)CC(C)CC2=NS(=O)(=O)c3ccccc3N2)cc1 (configuration not stated),x,x,2,18,-1,x
O=C(Nc1ccc(Cl)cc1)c1csc(-c2ccccc2)n1,18%,-1%,15,-10,-1,-2%
O=S(=O)(Cc1cc(-c2ccc(Cl)cc2)no1)c1ccccc1,-31%,1%,3,-19,-3,1%
COCCc1nn2c(=O)cc(COC(=O)COc3ccccc3C)nc2s1,x,x,9,0,0,x
CC(C)N(C(=O)c1cc2c(Cl)nc3ccccc3c2s1)C1CCCCC1,x,x,0,3,-6,x
Cc1ccc2c(c1)C1CN(C)CCC1N2Sc1ccccc1[N+](=O)[O-] (configuration not stated),-5%,-3%,20,-95*,-8,-3%
COc1ccccc1N1CCN(C(=O)CCc2nnc3n(C)c(=O)c4sccc4n23)CC1,x,x,0,4,0,x
O=C(CCCn1c(=O)[nH]c2ccccc2c1=O)NCCSCc1ccccc1,8%,1%,1,-4,2,-2%
COCc1c(C(=O)N2CCN(CCOc3ccccc3)CC2)oc2ccccc12,-11%,-3%,5,-45*,x,x
CC(=O)c1ccc(NC(=O)CCc2c(C)nc3cc(-c4ccc(Cl)cc4)nn3c2C)cc1,x,x,6,-18,-5,x
O=C(NCCSCc1ccc(Cl)cc1Cl)c1ccc(CN2CCOCC2)cc1,5%,0%,14,-31*,-3,3%
CCCC1C(C(=O)OCC)=C(C)NC(C)=C1C(=O)OCC,0%,2%,2,-50*,-19,-1%
O=C(O)c1ccc(CNCc2c(Cl)cccc2Cl)cc1,24%,1%,2,-51*,-13,1%
Cc1[nH]c2ccccc2c1/C=C/C(=O)c1ccccc1,-1%,0%,41*,-20,-3,1%
COC(=O)c1ccc(C23CC4(C2)[C@H](CN(Cc2ccc(C(F)(F)F)cc2)[C@@H]4c2ccccc2)C3c2ccc(C(F)(F)F)cc2)cc1 (some centres not stated),-19%,-14%,2,23,0,-1%
CC(C)c1ccc(NC(=O)c2ccc(F)c(S(=O)(=O)N3CCc4ccccc4C3)c2)cc1,x,x,7,-18,-1,x
COc1ccc(-c2nc3scc(CCNS(=O)(=O)c4ccc(F)cc4C)n3n2)cc1,x,x,11,x,-3,x
Oc1ccc(Cc2ncc(C(F)(F)F)cc2Cl)cc1,21%,0%,3,5,2,4%
CCOCCCNC(=O)c1[nH]c2cc(C)ccc2c1Sc1ccc(Cl)cc1,x,x,1,-16,-2,x
Cc1ccc(C(=O)CC2(O)C(=O)N(Cc3ccccc3Cl)c3ccccc32)o1 (configuration not stated),3%,0%,-1,-31*,11,-2%
SMILES,Eya2 inh,USP2a inh,D1 agonist,D1 antagonist,D1 potentiator,GALK inh
CCC(C)NCCCOc1c(C)cc(C)cc1Br (configuration not stated),-9%,-1%,32*,11,-7,2%
CCOc1ccc(CNCc2c(C(=O)O)n(Cc3ccccc3F)c3cc(OC)ccc23)cc1,x,x,0,2,-4,x
O=C(O)c1ccc(/C=C/c2ccc3cccc(O)c3n2)cc1,-4%,1%,3,1,-7,-1%
Cc1ccc(Cn2nnc3sc4c(c3c2=O)CCC(C)C4)cc1 (configuration not stated),x,x,0,5,-3,x
OC(CNCC1CCCO1)Cn1c2ccc(Cl)cc2c2cc(Cl)ccc21 (configuration not stated),-7%,-5%,28,-32*,-13,3%
COc1ccc(/C=N/NC(=O)CCCOc2ccc(Cl)cc2Cl)cc1,-3%,-8%,3,-32*,-6,1%
COc1ccccc1NC(=O)Cn1c(=O)n(Cc2ccccc2)c(=O)c2sc3ccccc3c21,x,x,-1,-2,0,x
CC1CCN(C(=O)c2ccc(COc3ccccc3Cl)o2)CC1,-19%,-7%,22,-36*,-3,-2%
COC(=O)c1cc(=O)n(Cc2ccc(F)cc2)c(=Nc2ccccc2)s1,-4%,-8%,6,3,-2,-1%
C=CCSc1nnc(C)c(/C=C/Nc2ccc(Cl)cc2)n1,2%,2%,74*,-5,-2,-2%
Cc1ccc(S(=O)(=O)N(C)C)cc1NC(=O)CSc1nnc(C2CC2)n1C1CC1,22%,-2%,1,-68*,4,x
Cc1nn2c(=O)cc(COC(=O)c3cccs3)nc2s1,x,x,2,10,-3,x
CCC(=O)OCc1c(C(F)(F)F)nn(C)c1Sc1ccc(F)cc1,-13%,1%,9,0,3,0%
N#Cc1cc2ccccc2nc1SCC(=O)Nc1ccccc1N1CCOCC1,11%,-1%,62*,-10,-3,0%
COc1ccccc1N1CC(C)(C)C(=O)N(C(=O)c2ccc(Cl)cc2)C1=S,8%,7%,6,-18,-3,-3%
Cc1csc(Nc2cccc3ccccc23)n1,10%,3%,0,-46*,-6,1%
CCc1ccc(/C=C2/SC(=S)NC2=O)cc1,1%,x,x,x,x,x

# Bioassay records from PubChem BioAssay.
